# Measured values from article PMC10726135, “HNF4α isoforms regulate the circadian balance between carbohydrate and lipid metabolism in the liver”.
# Over roughly 18,000 sequences, “log2 normalized intensity” has its median near 0.36; the highest 2% begin near 7.3. The full list was thinned out, with the highest values kept by preference.
# Target: T1, HNF4alpha8 (COS-7 nuclear extract) (Homo sapiens, UniProt P41235-5 1-452)
# T1 sequence: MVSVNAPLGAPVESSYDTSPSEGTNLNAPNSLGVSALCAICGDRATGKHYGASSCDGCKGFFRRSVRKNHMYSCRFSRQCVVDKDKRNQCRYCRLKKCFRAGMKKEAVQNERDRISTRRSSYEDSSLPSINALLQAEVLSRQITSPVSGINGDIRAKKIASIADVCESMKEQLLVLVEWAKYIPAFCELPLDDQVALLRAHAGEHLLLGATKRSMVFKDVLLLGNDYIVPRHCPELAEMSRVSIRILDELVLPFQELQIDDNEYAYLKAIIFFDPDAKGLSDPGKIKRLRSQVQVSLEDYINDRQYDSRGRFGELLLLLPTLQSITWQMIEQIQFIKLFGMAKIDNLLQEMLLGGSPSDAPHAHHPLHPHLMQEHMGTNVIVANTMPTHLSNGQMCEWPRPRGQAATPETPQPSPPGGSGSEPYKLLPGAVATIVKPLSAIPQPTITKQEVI
# Test: protein-binding microarray; COS-7 nuclear extract on double-stranded Agilent 4x180k PBM; binding buffer, salt, pH and temperature not given in the material; high values mean tight binding
# Details: chain copies: 2; label: 3' end of strand 1 on the slide; dsDNA, one strand shown
# Summary of the method: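 Nuclear extracts from COS-7 cells expressing a transiently transfected human HNF4α isoform were put on a custom Agilent SurePrint G3 4x180k array carrying ~44,000 double-stranded ~60-nt test sequences in quadruplicate. Imaging used an Agilent G2565CA scanner at 2-µm resolution. Binding signal is the background-corrected, normalized gProcessedSignal from Agilent software.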
row,Sequence,binding signal [log2 normalized intensity]
1,CCTAAAATTGACCTTTGATCACTCATGGGCGCCTAGGGAGATTAGAGTATCGGTCGA,8.68
2,TTCTTTTTGAAGCAAAGCCTTTGAGCAGATGCCTAGGGAGATTAGAGTATCGGTCGA,0.807
3,CCCTGGTCTCTCTTACCCAACCAAAAACAAGCCTAGGGAGATTAGAGTATCGGTCGA,3.38
4,GGACTTTGGTCTCATGGGCCTAAACATTCCGCCTAGGGAGATTAGAGTATCGGTCGA,5.24
5,TTCTGGTCAAAGGTCAATGAAGCTCTTGCTGCCTAGGGAGATTAGAGTATCGGTCGA,6.15
6,AAGGACAAAGGTCATGTTTTCAAACAATGAGCCTAGGGAGATTAGAGTATCGGTCGA,5.49
7,TGGGGTATCAGGTGGTGATGGTGGGAGGGAGCCTAGGGAGATTAGAGTATCGGTCGA,-0.797
8,GAGATGAGGCTCAGACCTGACCTTTGGATTGCCTAGGGAGATTAGAGTATCGGTCGA,8.85
9,CAGGTATTTGCTCTGTGATAGCCTTTTACCGCCTAGGGAGATTAGAGTATCGGTCGA,1.5
10,GACATAAATCACATTGTTAGCATAGCCTATGCCTAGGGAGATTAGAGTATCGGTCGA,-0.813
11,ATTCATTCCCTAAGATTCTGGTCAAAGGTCGCCTAGGGAGATTAGAGTATCGGTCGA,7.83
12,CGGACTTTGTCCTTTGATTTTTTAAAGTAAGCCTAGGGAGATTAGAGTATCGGTCGA,5.37
13,ACCTCTTATCAAGCGTGCACCCCAGGTACGGCCTAGGGAGATTAGAGTATCGGTCGA,1.3
14,TTTCTTAATTGCCCTTTGCCCTTTGCCCAAGCCTAGGGAGATTAGAGTATCGGTCGA,8.84
15,ACCTCTCTGATGCCATGATAAGCAGTGTGGGCCTAGGGAGATTAGAGTATCGGTCGA,0.716
16,AATCGACCTTTAGCACCGTAAGAGAGTATTGCCTAGGGAGATTAGAGTATCGGTCGA,4.63
17,TTACCGGTGTGACTTTGGTTGGATTTCTTGGCCTAGGGAGATTAGAGTATCGGTCGA,1.56
18,ACTGCTCCAGTGGACATTGGCCCTTTGACCGCCTAGGGAGATTAGAGTATCGGTCGA,6.76
19,CTACTACTTGACCTTTGAAACATATCCAGAGCCTAGGGAGATTAGAGTATCGGTCGA,6.31
20,AGTCTAACTTTGGACTTTTATGTTAAGATCGCCTAGGGAGATTAGAGTATCGGTCGA,2.93
21,GAACAAAGGTTGGTGTGAACCAGGGTTAAGGCCTAGGGAGATTAGAGTATCGGTCGA,1.59
22,GCCATCTGGTGGACTTTGCTCTGCTCATTTGCCTAGGGAGATTAGAGTATCGGTCGA,7.25
23,TTATCATTACTTCTCAACTGATATGGCTCTGCCTAGGGAGATTAGAGTATCGGTCGA,0.393
24,GGAGACCTGAAACTAGACCAAGAAGACTTTGCCTAGGGAGATTAGAGTATCGGTCGA,-0.267

row,Sequence,binding signal [log2 normalized intensity]
1,CATTGACTTTGCCTTTTGGCTAAAGTCCAAGCCTAGGGAGATTAGAGTATCGGTCGA,4.75
2,TACATTGAACTTTGAACACCTCTTCTTTCTGCCTAGGGAGATTAGAGTATCGGTCGA,5.51
3,CTCTGGCCAGAGAGATGTCAGCCCAAGATAGCCTAGGGAGATTAGAGTATCGGTCGA,3.25
4,TCTTCTTCTGGGGACTTCGGTCTTTTTTCTGCCTAGGGAGATTAGAGTATCGGTCGA,2.67
5,TATACATTTTCCCACTTGTATGTCCAAGGGGCCTAGGGAGATTAGAGTATCGGTCGA,1.25
6,CCACTTTGAATCAGGAGAGCATCTGAGTGTGCCTAGGGAGATTAGAGTATCGGTCGA,0.742
7,ATGACCTTTGACTGAGATGGGAGCAGTGCTGCCTAGGGAGATTAGAGTATCGGTCGA,3.52
8,CAGAGGCTTCCTCTTTGGTGCAAAGGTCAGGCCTAGGGAGATTAGAGTATCGGTCGA,7.47
9,TGGCATCCCTGTGGTATTTGCTCTGTCATCGCCTAGGGAGATTAGAGTATCGGTCGA,1.39
10,TATTCCTTGTCCTTGACCCTTCCTCCCATTGCCTAGGGAGATTAGAGTATCGGTCGA,4.01
11,CCAGGCTGATTTAGCTATTTGACCTTCGGCGCCTAGGGAGATTAGAGTATCGGTCGA,5.84
12,TGAGCACATTCTTCAATATCAGTGGCACTCGCCTAGGGAGATTAGAGTATCGGTCGA,0.295
13,GATAGATATGTTGAAGTGACTAAATGAGAAGCCTAGGGAGATTAGAGTATCGGTCGA,-0.611
14,TCCAGTGGACATTGGCCCTTTGACCTTTAAGCCTAGGGAGATTAGAGTATCGGTCGA,8.05
15,TGCAGTGTCCATGGTGACCATGTGATGTGAGCCTAGGGAGATTAGAGTATCGGTCGA,1.26
16,GTTTCTCAAGTGATCGAAGGTCAACTTATCGCCTAGGGAGATTAGAGTATCGGTCGA,4.63
17,GACCTTTGCCCTCTGGCCCTTAAAGGCTTTGCCTAGGGAGATTAGAGTATCGGTCGA,7.8
18,GGGTATGAATTTAACCTTTGCTCTCTGAAAGCCTAGGGAGATTAGAGTATCGGTCGA,6.63
19,CCCCACTTCCTGACTTGGCCTGAACCAGTTGCCTAGGGAGATTAGAGTATCGGTCGA,0.602
20,ATAGCGCCCACACTGCCCATCCCCACTGAAGCCTAGGGAGATTAGAGTATCGGTCGA,3.12
21,CATCATAAACCCGATCCTTACTATTAGGTCGCCTAGGGAGATTAGAGTATCGGTCGA,1
22,AGGTGAATGTACAAAGGTCAACGGCACAAGGCCTAGGGAGATTAGAGTATCGGTCGA,5.02
23,AGATGGTCAAAGGTTGATGGTATGTTTCAGGCCTAGGGAGATTAGAGTATCGGTCGA,3.86
